In all, about 23,000 compounds went through this assay and about 30 (0.1%) showed an effect of 50% or more. Many of the other results were omitted from the sample, so strong results are more common in it than they were. Entries with a potency or affinity are not part of this list.

The test system of this assay is Pseudomonas aeruginosa. To be noted: Concentration 32 ug.mL-1; ASSAY_TEST Inhibition of Bacterial Growth; detection method Absorption (OD600); MEDIA CAMHB; plate type 384well; NBS; CORNING #3640; time 18 hr.
`CCc1ccc(Nc2nc(N)c(-c3nc4ccccc4c(=O)n3-c3ccccc3)s2)cc1` returned an Inhibition of 12.66%.
In turn, `N=C(Nc1ccccc1Cl)c1cscn1` returned an Inhibition of 77.11%.
For the compound `N=C(Nc1ccccc1)c1cscn1`, the Inhibition stood at 1.73%.
